Reference: PubChem BioAssay AID904 (National Center for Advancing Translational Sciences (NCATS), 2007)
Screen size: about 55,000 compounds; about 530 (0.96%) were called active. Not shown: some 7% with an inconclusive outcome. This excerpt belongs to a sample that is enriched for actives. Unmarked numbers belong to inactive results. Calls come from the whole dose curve; as a rule, active = well fitted cell-killing curve with a large enough effect; inconclusive = small, poorly fitted or top-dose-only effect; inactive = no such curve, though single readings can be large or run the other way.

Assay: qHTS Screen for Compounds that Selectively Target Cancer Cells with p53 Mutations: Cytotoxicity of p53 Null Cells at the Nonpermissive Temperature; note: nearly all actives have a fitted effect of over 50% in size;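 for activity, negative = cell killing: 0% = DMSO only and -100% = full killing by 100 µM tamoxifen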
Conditions: H1299 p53-null (neo) cells, 39C, ATPlite viability, 24 h; series mostly up to 46.1 µM; activity, negative = cell killing: at the top concentration
Excerpt: NIH Chemical Genomics Center [NCGC] NIH Molecular Libraries Screening Centers Network [MLSCN] MLSCN Grant: 1 X01 MH079844-01 Assay Submitter (PI): Dr. SUN, YI, University of Michigan NCGC Assay Overview: Synthetic Lethal Screen for Compounds to Kill Cancer Cells with p53 Mutation. Tumor suppressor gene p53 serves as a major cellular barrier against tumorigenesis. […] The goal of this screening is to identify small molecule probes that selectively kill cancer cells with mutations in p53. This screening was carried out using two lines of H1299 lung cancer cells. The H1299-p53 A138V line express a temperature sensitive p53 mutant (p53ts) in which the mutant p53 protein (A138V) is in the mutant confirmation when grown at 39C (the nonpermissive temperature) and in the wild type conformation when grown at 32C (the permissive temperature). A H1299-neo line (p53 null) grown at both 39C and 32C were used as counter-screens to filter out false positive associated with temperature shifting. The small molecular compounds that selectively target mutant p53-containing cancer cells were selected as candidate probes for further study. A cytotoxicity assay based on the measurement of ATP contents in cells was used in this screen. Concentration-responses of all the compounds in the library collection were determined in qHTS using the cell lines and temperature conditions as above.
NCGC Assay Protocol Summary: Both the H1299-p53A138V and H1299-neo cell lines were provided by Dr.Yi Sun, a PI at the University Michigan. The cells were maintained and cultured at 37C. The resuspended frozen cells were used to plate the cells in the 1536-well assay plates at a density of 600 cells per well in 5 ul medium. The assay plates with the cells were incubated at 37C for 16 to 30 hours before the experiments. The library compounds in DMSO solution were added to the cells in assay plates and incubated 24 hours at 39C (for mutant p53 conformation) or 32C (for normal p53 conformation as control). An ATP_lite assay kit (PerkinElmer) was used to determine the cell viability. Tomaxifen (100uM) was used as the positive control for cell killing. Data were normalized to the controls for basal activity (DMSO only) and 100% killing (100uM tamoxifen). AC50 values were determined from concentration-response data modeled with the standard Hill equation. P53 assay protocol: 1. Reagent; 5 uL H1299-p53A138V or H1299-neo cell cells/well 2. Time; overnight; 37C incubation 3. Compounds; 23 nL; 5.9 nM to 46 uM 4. Controls; 23 nL; Tamoxifen 100 uM 5. Time; 24 hr; 39C incubation 6. Reagent; 3 uL; ATP_Lite reagent 7. Time; 20 min; Room Temperature 8. Detection; Luminescence; Viewlux plate reader Keywords: p53, synthetic lethal, cancer, cell viability, cytotoxicity, H1299 cell line, luminescence, MLSMR, MLSCN, NIH Roadmap, qHTS, NCGC
Potency is the fitted concentration of half-maximal effect.

SMILES | Potency | activity, negative = cell killing [%]
Cc1ccc(-n2c(/C=C/c3cccc(C(F)(F)F)c3)nc3ccccc3c2=O)cc1 | – | -19.2
COC(=O)COc1cc(C)cc2oc(=O)c3c(c12)CCCC3 | – | 9.68
CCOc1ccc(C(NC(=O)c2cc(OC)c(OC)c(OC)c2)c2cc(Cl)c3cccnc3c2O)cc1 (stereo not given) | 3.55 µM (active) | –
O=C(Nc1ccc(Cl)cc1C(=O)c1ccccc1)c1cc(Cl)cc(Cl)c1 | – | -5.04
CN(C)c1cccc(C(=O)Nc2nc3ccc(S(=O)(=O)NC(C)(C)C)cc3s2)c1 | – | 37.8
